Experimental data as given in PubChem BioAssay AID720551 (National Center for Advancing Translational Sciences (NCATS), 2013).
Screen size: about 340,000 compounds; about 1,300 (0.38%) were called active.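 The calls were made as follows: active = maximum activity change below -70%; inconclusive = maximum activity change between -70% and -50%; inactive = maximum activity change above -50%.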 Shown is part of a subset that was picked to be rich in actives.

biological target: Voltage-gated inwardly rectifying potassium channel KCNH2 (Homo sapiens) (UniProt Q12809); experiment: qHTS for Inhibitors of KCHN2 3.1: Wildtype qHTS; conditions: U2OS, BacMam KCNH2, thallium flux FluxOr; at 1.84 µM; active compounds read low
In short: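 U2OS cells transduced with wild-type KCNH2 virus are loaded with FluxOr dye for 45 min, and thallium flux is measured in kinetic reads before and after stimulation buffer. Rate constants are normalized to DMSO controls.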
% is scaled to controls: 0 for no effect and ±100 for the full control effect.

Chain of Voltage-gated inwardly rectifying potassium channel KCNH2 (Homo sapiens) (Q12809 whole entry, looked up): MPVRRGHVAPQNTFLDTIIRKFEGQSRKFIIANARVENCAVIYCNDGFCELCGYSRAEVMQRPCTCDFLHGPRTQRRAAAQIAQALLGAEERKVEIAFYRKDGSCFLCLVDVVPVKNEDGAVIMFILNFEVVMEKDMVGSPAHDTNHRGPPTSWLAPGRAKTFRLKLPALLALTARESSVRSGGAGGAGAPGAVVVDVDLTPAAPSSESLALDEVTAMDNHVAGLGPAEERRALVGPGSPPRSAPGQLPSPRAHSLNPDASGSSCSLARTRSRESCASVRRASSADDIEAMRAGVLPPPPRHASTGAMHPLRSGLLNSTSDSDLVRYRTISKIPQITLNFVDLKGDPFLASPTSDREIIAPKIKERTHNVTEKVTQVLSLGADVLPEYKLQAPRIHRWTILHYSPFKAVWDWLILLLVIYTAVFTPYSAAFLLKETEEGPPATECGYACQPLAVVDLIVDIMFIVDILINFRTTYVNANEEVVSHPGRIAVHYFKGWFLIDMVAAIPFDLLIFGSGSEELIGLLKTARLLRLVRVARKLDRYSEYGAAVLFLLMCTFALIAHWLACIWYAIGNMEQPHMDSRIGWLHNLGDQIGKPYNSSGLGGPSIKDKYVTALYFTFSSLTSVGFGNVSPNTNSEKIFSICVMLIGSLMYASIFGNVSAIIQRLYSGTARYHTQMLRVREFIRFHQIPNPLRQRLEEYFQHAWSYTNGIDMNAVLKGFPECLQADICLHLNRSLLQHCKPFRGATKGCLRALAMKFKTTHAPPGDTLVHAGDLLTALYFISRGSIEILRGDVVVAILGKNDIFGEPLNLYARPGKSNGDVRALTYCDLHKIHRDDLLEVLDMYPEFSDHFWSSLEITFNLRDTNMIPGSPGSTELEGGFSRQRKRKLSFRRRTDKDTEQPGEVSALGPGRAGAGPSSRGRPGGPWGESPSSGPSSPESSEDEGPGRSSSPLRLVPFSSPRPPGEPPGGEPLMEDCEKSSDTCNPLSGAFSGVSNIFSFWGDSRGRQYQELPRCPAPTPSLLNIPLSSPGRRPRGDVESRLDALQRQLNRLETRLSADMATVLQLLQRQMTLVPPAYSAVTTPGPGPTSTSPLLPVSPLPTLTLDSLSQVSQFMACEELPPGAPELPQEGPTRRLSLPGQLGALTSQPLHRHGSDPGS

Structure (SMILES)	activity change
CN(CC(=O)Nc1ccc(F)cc1)C(=O)c1ccc(-c2ccc(Cl)cc2)o1	-18.6% (inactive)
COCCn1c(SCC(=O)Nc2ccc(F)cc2F)nc2c(c1=O)SCC2	-2.69% (inactive)
CC(=O)c1ccc(OCC(=O)N(C)C2CCS(=O)(=O)C2)cc1 (stereo not drawn)	-11.1% (inactive)
Cc1ccc(-c2ccc(C3=CC(=O)CC(C)(C)C3=O)cc2)cc1	-2.66% (inactive)
O=C(NCCc1ccccc1)/C(=C\c1ccc([N+](=O)[O-])cc1)NC(=O)c1ccccc1	23.3% (inactive)
c1ccc(CCc2ccccn2)cc1	15.2% (inactive)
CCC(c1nnnn1Cc1ccco1)N(CCc1ccccc1)Cc1cc2cccc(C)c2[nH]c1=O (stereo not drawn)	-261% (active)
O=Cc1cn(CCOc2ccc(F)cc2)c2ccccc12	-0.818% (inactive)
O=C(COc1ccccc1F)Nc1nc(-c2ccccn2)cs1	-8.89% (inactive)
Cc1cc(=O)c2ccc(NC(=O)c3ccccc3)cc2[nH]1	13.6% (inactive)
COc1ccc(-n2c(-c3ccc(Cl)cc3)n[nH]c2=S)c(OC)c1	-22.5% (inactive)
O=C(CN1CCN(C(=O)c2cccc(F)c2)CC1)Nc1ccccc1F	4.68% (inactive)
O=C(O)c1c(NC(=O)N2CCCC2)sc2c1CCCC2	0.0561% (inactive)
CCN(CC)CCN(C(=O)c1ccc2c(c1)CCCC2)c1nc2c(OC)cccc2s1	-10.1% (inactive)
COc1ccc(C(=O)NC2CC2)cc1OC1CCN(C/C=C/c2ccccc2)CC1	-83.5% (active)
C[C@@H]1Cn2cnc(C(=O)Nc3ccc(CNC(=O)OC(C)(C)C)cc3)c2C(=O)N1	1.51% (inactive)
O=C(NCc1ccccc1)C1CNCC(C(=O)NCc2ccccc2)C1 (stereo not drawn)	-19% (inactive)
Cc1ccc(S(=O)(=O)N2C[C@]3(O)C[C@@H]4C(=O)N(c5ccccc5)C(=O)[C@@H]4C[C@]3(OC(=O)NC3CC3)C2)cc1	-7.72% (inactive)
CCN1CCCC1Cn1cnc2c([nH]c3cc(OC)ccc32)c1=O (stereo not drawn)	0.665% (inactive)
O=C(COc1ccc(Br)cc1)OCC(=O)c1ccc[nH]1	-10.8% (inactive)
COc1cc(NC(=O)C2=C(C)OCCS2)c(Cl)cc1C(=O)NCCCN1CCCC(C)C1 (stereo not drawn)	15% (inactive)
CCC(CC)C(=O)Nc1ccc(S(=O)(=O)Nc2nccs2)cc1	0.976% (inactive)

Structure (SMILES)	activity change
C[C@@H]1CN([C@H](C)CO)C(=O)c2cc(-c3ccc(F)cc3)cnc2O[C@H]1CN(C)C(=O)c1ccc(F)cc1	16.3% (inactive)
O=C(COC(=O)CSc1ccccc1)Nc1ccc(F)cc1F	-4.38% (inactive)
Cc1cccc2sc(N(CCCN(C)C)C(=O)CCS(=O)(=O)c3ccccc3)nc12	3.42% (inactive)
COc1ccc(NC(=O)C[C@H]2C(=O)N(CCc3ccccc3)C[C@@H]2C)cc1	-25.6% (inactive)
COc1ccc(F)c(-c2nc(CN3CCC(c4ccccc4)CC3)c(C)o2)c1	21% (inactive)
O=c1[nH]nc(Cc2ccccn2)c2ccccc12	-160% (active)
CSc1ncnc2c1ncn2CCCNCc1cccs1	6.63% (inactive)
CO/N=C/c1ccc(N2CCN(C(=O)c3cccc(Cl)c3)CC2)c([N+](=O)[O-])c1	-11.9% (inactive)
O=C(NCCN1CCOCC1)c1ccc2c(c1)N(Cc1cccc(Cl)c1)C(=O)c1ccccc1S2(=O)=O	2.54% (inactive)
Cc1cccc(C(=O)C(O)(c2ccccc2)C2CCCCC2=O)c1 (stereo not drawn)	8.63% (inactive)
CC1(C)NC(=O)N(CC(=O)Nc2ccc(-c3ccccc3)cc2)C1=O	-12.6% (inactive)
O=C1[C@H]2[C@@H](c3ccc(C(F)(F)F)cc3)N[C@]3(CCCN(Cc4ccc(Cl)cc4)C3=O)[C@H]2C(=O)N1Cc1ccccc1	-9.13% (inactive)
O=C(CN1CCCC1)Nc1sc2c(c1C(=O)Nc1ccccc1)CCCC2	-93.7% (active)
O=C(/C=C/c1ccc(Cl)cc1)N1CCN(c2ccccc2[N+](=O)[O-])CC1	-71.4% (active)
COc1ccccc1NC(=O)CCN1CCN(c2ccc(Cl)cc2)CC1	0.203% (inactive)
COC(=O)N(C)C[C@@H]1OCc2cnnn2CCCC(=O)N([C@@H](C)CO)C[C@@H]1C	1.19% (inactive)
CCOC(=O)C1(CCOc2ccccc2)CCN(Cc2ccc(C#CCCO)cc2)CC1	19.1% (inactive)
COc1cccc(OC)c1C(=O)Nc1c(C(=O)N2CCN(c3ccccn3)CC2)oc2ccccc12	3.21% (inactive)
Cc1ccccc1C#CC1=CC(=O)CC(C)(C)C1	11% (inactive)
COc1ccc(C(=O)NC2CC2)cc1OC1CCN(Cc2ccc(SC)cc2)CC1	-117% (active)
C/C(COc1ccccc1)=N\NC(=O)c1nnn(-c2nonc2N)c1-c1ccc(C)cc1	4.6% (inactive)
O=C1CN(C(=O)COc2c(Cl)cccc2Cl)c2ccccc2N1	-143% (active)

Structure (SMILES)	activity change
Clc1ccc(-c2cc(-c3ccccn3)on2)c(Cl)c1	-93.1% (active)
Cc1ccc(S(=O)(=O)N2C[C@@H](C)[C@]3(C2)[C@H](O)[C@H](OC(=O)NCc2ccccc2)C[C@H]2C(=O)N(c4ccccc4)C(=O)[C@H]23)cc1	-2.73% (inactive)
O=C(COC(=O)CCc1c[nH]c2ccccc12)Nc1cccc(Cl)c1	-8.07% (inactive)
CSc1ncc(C(=O)NCCCc2ccccc2)c(C)n1	11.2% (inactive)
CCc1ccccc1NC(=O)CN1CCN(C(=O)c2cc(C3CC3)nn2-c2ccccc2)CC1	4.86% (inactive)
COc1ccc(C(=O)NC2CC2)cc1OC1CCN(Cc2cnn(C)c2)CC1	-9.12% (inactive)
O=C(C[C@H]1C[C@@H]2c3cc(NC(=O)C4CCC4)ccc3O[C@@H]2[C@H](CO)O1)NC1CCCCC1	-22.6% (inactive)
CNC(=O)NC(=O)C(C)N1CCN(C/C=C/c2ccccc2)CC1 (stereo not drawn)	16.2% (inactive)
O=C(Nc1cccn(Cc2c(Cl)cccc2Cl)c1=O)c1ccc(Cl)cc1	-350% (active)
O=C1CC[C@H](O)CCN1[C@H](CSc1ccc(Br)cc1)Cc1ccccc1	0.842% (inactive)
COc1ccccc1C(=O)OCC(=O)NCCNC(=O)COC(=O)c1ccccc1OC	-4.76% (inactive)
C/C=C(\C)C(=O)NCCN1C2=NC[C@H](Cc3ccc(O)cc3)N2C[C@@H]1Cc1ccc(OC)cc1	-2.93% (inactive)
CC(C)c1cc(C(=O)NC2CCCCCC2)c2ccccc2n1	1.65% (inactive)
Cc1cc(OCC(=O)Nc2nccs2)c2c(C)c(C)c(=O)oc2c1	-4.04% (inactive)
Cc1ccc(NC(=O)COC(=O)CN2CCSC2=O)cc1F	-2.67% (inactive)
Cc1cc(C)c[n+](-c2nc3ccccc3nc2[N-]S(=O)(=O)c2cccs2)c1	-111% (active)
CCOCCCN(C)C1CCN(C(=O)c2oc3ccccc3c2NC(=O)Cc2cccc([N+](=O)[O-])c2)CC1	-97.4% (active)
COc1ccc(CC(NC(C)=O)C(=O)NC2CCN(C(=O)Nc3ccc(C#N)cc3)CC2)cc1OC (stereo not drawn)	6.09% (inactive)
CC1(C)CN(CCc2ccccc2)C(=O)[C@H]1CC(=O)Nc1ccc(Br)cc1	-7.47% (inactive)
COc1ccc(-c2ccc(CN3C(CC(C)C)C(=O)N(Cc4cn(CC5CCCCC5)nn4)CCS3(=O)=O)cc2)cn1 (stereo not drawn)	16.3% (inactive)
Cc1ccc2sc(N(CCN(C)C)C(=O)/C=C/c3cccs3)nc2c1C	-101% (active)
CCOc1ccc(S(=O)(=O)NCCC(=O)NNC(=O)c2ccc(F)cc2)cc1	-9.08% (inactive)

Structure (SMILES)	activity change
O=C(CCN1CCN(C/C=C/c2ccccc2)CC1)Nc1ccccc1Cl	-76.7% (active)
CC(C)CC1C(=O)N(Cc2cn(Cc3ccco3)nn2)CCS(=O)(=O)N1Cc1ccc(-c2ccc(Cl)c(Cl)c2)cc1 (stereo not drawn)	-32.9% (inactive)
COc1ccc(NC(=O)CCCOc2ccc(C(C)=O)cc2)cc1S(=O)(=O)N1CCCCC1	-1.81% (inactive)
COc1ccc(CCNC(=O)CN2C(=O)CCSc3ccccc32)c(OC)c1	-169% (active)
c1ccc(Cn2nnc3c(NCC4CC4)ncnc32)cc1	-10.7% (inactive)
Cc1ccc(NC(=O)c2ccco2)cc1	-2.95% (inactive)
Cc1csc(=O)n1CCC(=O)OCC(=O)Nc1ccc(N2CCOCC2)cc1	-7.46% (inactive)
Cc1cc(C)c2cc(C#N)c(N3CCNCC3)nc2c1	31.7% (inactive)
CCCOc1cccc(C(=O)NCCCNC(=O)c2cccnc2)c1	-0.846% (inactive)
CCCC[C@@H]1CN=C(N)N1CCc1cccc(F)c1	-2.35% (inactive)
CSc1ncnc2c1ncn2CCCNCC(C)c1ccccc1 (stereo not drawn)	-15.1% (inactive)
C=CCn1nc(C(=O)OCC)cc1-c1sc(NC(=O)c2ccccc2)nc1C	41.9% (inactive)
COc1ccc2c(Cl)c(C(=O)NCc3ccco3)sc2c1	-70.1% (active)
CCOC(=O)C1CCN(C(=O)Nc2cccc(OC)c2)CC1	-8.37% (inactive)
O=C(NCc1nnnn1-c1ccc(Cl)cc1)c1ccc2c(c1)OCO2	-76.9% (active)
N#Cc1ccc(OCC(=O)Nc2nc(-c3ccccn3)cs2)cc1	19.3% (inactive)
O=C(CSc1nnc(-c2cnccn2)n1Cc1ccco1)c1ccc(Cl)c(Cl)c1	-187% (active)
CC1CCC2(CC1)NC(=O)N(CC(=O)NCc1ccco1)C2=O (stereo not drawn)	5.92% (inactive)
COCC(=O)Nc1c(C(=O)N2CCCC2)oc2ccccc12	-3.28% (inactive)
Cn1c(CNC(=O)c2ccccc2F)nnc1SCc1ccc(F)cc1	6.63% (inactive)
C[C@@H]1CN([C@H](C)CO)C(=O)CCCn2cc(nn2)CO[C@H]1CN(C)S(=O)(=O)c1ccc(Oc2ccccc2)nc1	10.5% (inactive)
COc1cccc(NC(=O)CN2CCN(CC(=O)Nc3ccccc3Cl)CC2)c1	19.7% (inactive)
